FMDV antiviral – foot and mouth disease virus antiviral activity | Potency, µM (top dose mostly 57.9 µM), for inactives: top-dose activity change, negative = inhibition, usual class: inhibitors | actives 1.2% (n = 410,000) | FMDV antiviral cell-based qHTS; calls by dose curve; tested in HEK293T cells; note: read-out not given here; nearly all actives have a fitted effect of over 45% in size
Giardia FBPA inh – Giardia lamblia aldolase inhibition; purified Giardia FBPA; Potency, µM (top dose mostly 59.6 µM), inactives show top-dose activity, negative = inhibition, hits mostly inhibitors; actives 0.71% (n = 290,000); active = well fitted inhibition curve with a large enough effect; inconclusive = small, poorly fitted or top-dose-only effect, or effect the other way; note: nearly all actives have a fitted effect of over 55% in size
Target sequence (A8B2U2 whole entry, looked up): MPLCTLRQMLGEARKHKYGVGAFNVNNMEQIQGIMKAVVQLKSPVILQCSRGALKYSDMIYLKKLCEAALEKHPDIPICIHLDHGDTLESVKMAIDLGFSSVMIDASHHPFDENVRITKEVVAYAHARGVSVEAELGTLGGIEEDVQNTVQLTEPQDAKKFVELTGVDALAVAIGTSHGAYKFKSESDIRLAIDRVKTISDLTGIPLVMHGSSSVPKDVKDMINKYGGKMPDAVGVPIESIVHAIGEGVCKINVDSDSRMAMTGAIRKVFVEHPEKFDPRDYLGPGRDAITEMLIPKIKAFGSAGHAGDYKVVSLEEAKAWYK
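Giardia FBPA (40 nM reagent) was preincubated 10 min at RT with compound (up to 57.5 uM final), then substrate plus GAPDH/TPI/NAD/arsenate coupling system with diaphorase/resazurin was added; resorufin fluorescence (525/598 nm) was read after 20 min.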
Vaccinia Venus – inhibitors of vaccinia virus (Venus reporter). Vaccinia virus Venus reporter expression, fluorescence. Potency, µM (series often up to 36.5 µM), without a hit: at the highest dose activity change, negative = inhibition, usual class: inhibitors. actives 0.46% (n = 330,000). AID 720580; calls by dose curve; tested in A549 cells; note: nearly all actives have a fitted effect of over 30% in size
Vaccinia mCherry – inhibitors of vaccinia virus infection (mCherry reporter signal); Potency, µM (top dose mostly 36.5 µM), inactives show at the top dose activity change, negative = inhibition, hits mostly inhibitors; actives 0.63% (n = 310,000); AID 720579; Vaccinia virus mCherry reporter infection, fluorescence; calls by dose curve; tested in A549 cells; note: nearly all actives have a fitted effect of over 35% in size
Starred values were filed as active, the others as inactive; i = inactive; ? = inconclusive; . = no result shown; [ ] = remark or other dose. A selection: hits, their analogues and other compounds. The true share with any hit is near 2.2%. % is set by controls: 0 for no effect and ±100 for the full control effect; potency is the fitted concentration of half-maximal effect.

SMILES	FMDV antiviral	Giardia FBPA inh	Vaccinia Venus	Vaccinia mCherry
COc1ccc(C(=O)N(Cc2cc3cccc(C)c3nc2N(C)C)CC2CCCO2)cc1 (stereo not drawn)	-3%	.	11%	-11%
Cc1cc2ccc(Cl)nc2nc1C	.	.	-6%	-14%
O=C1c2cccnc2-c2ncccc21	1%	0%	-15%	-19%
O=C1NC(=S)S/C1=C1\Sc2ccccc2N1CCCS(=O)(=O)O	-21%	?	-10%	i
CC[n+]1ccc(/C=C/c2ccc(N(C)C)cc2)c2ccccc21	18µM*	-14%	i	i
CCCCc1nc2c(c3c1C[C@H](C)OC3)CN(C(=O)Cc1cccc(OC)c1)CC2	.	1%[12.9 µM]	.	.
Clc1cccc(Cl)c1/C=N\Nc1nccs1	.	-3%	-22%	-23%
CCOc1ccccc1NC(=O)c1nc(S(=O)(=O)Cc2cccc(C)c2)ncc1Cl	14µM*	.	-25%	-24%
CNCC(=O)c1c[nH]c2ccccc12	.	.	-11%	-8%
c1nc(N2CCOCC2)c2cc(-c3ccoc3)ccc2n1	1%	-13%	.	.
COc1cccc(OC)c1-c1cc(CCCc2cc(-c3c(OC)cccc3OC)nc3ccccc23)c2ccccc2n1	.	.	?	10µM*
O=C(c1ccco1)N1CCN(c2nc3ccccc3c(=O)n2-c2ccccc2)CC1	7.1µM*	-1%	.	.
CN(C)CCCNC(=O)/C(=C\c1ccc(-c2ccc(Br)cc2)o1)NC(=O)c1ccccc1	?	2%	13µM*	11µM*
COC(=O)N1C(=O)[C@@](c2ccccc2)(C2CCCC2)N1C(=O)OC	20µM*	-3%	?	?
O=[N+]([O-])c1cccc(Cn2cnc3c(=S)nc[nH]c32)c1	-9%	.	-1%	-22%
O=C(N/N=C/C=C\c1ccco1)c1ccccn1	67%	?	6%	-2%
CCn1cc(C(=O)NCc2ccc3c(c2)OCO3)c(=O)c2cc(F)c(N3CCN(C(=O)c4ccco4)CC3)cc21	14µM*	10%	13µM*	11µM*
CN1CCN(CC(=O)Nc2nc(-c3ccccc3)cs2)CC1	5%	1%	-7%	-18%
Cc1ccc(C)c(NC(=O)c2nc(S(=O)(=O)Cc3ccc(F)cc3)ncc2Cl)c1	28µM*	.	-14%[7.34 µM]	-17%[7.34 µM]
Nc1ccc(O)c(C(=O)O)c1	.	3.5µM*	.	.
